According to PubChem BioAssay (NCI):
Compounds without any hit were thinned out: in the full panel of roughly 83,000, 20% have a hit.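 A percent growth of 40 corresponds to 60% growth inhibition; 0 means no net growth; -100 means all cells died. Active threshold: below 10.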 Calls of active or inactive are those of the source.

tested on: BT-549 breast; assay: NCI-60 one-dose screen, 48 h (100 = growth as untreated, 0 = no growth, -100 = all killed); conditions: 10 µM unless noted
Method: Growth inhibition of the BT-549 human tumor cell line is measured as a screen for anti-cancer activity. Cells are grown in 96 well plates and exposed to the test compound for 48 hours. Compounds are tested at a single concentration, which is 10^-5 M for most compounds. The reported endpoint is percent growth (GI% or GIPRCNT), where numbers from 0 - 100% represent growth inhibition, and numbers from -100% - 0 represent cell death. For example, a value of 40 represents 60% growth inhibition. A value of 0 means no net growth occurred over the course of the experiment. A value of -40 indicates 40% of cells at the beginning of the experiment died by the end of the experiment. A value of -100 means all cells are dead at the end of the experiment.
NCI-60 Human Tumor Cell Lines Screen was performed using the standard one-dose NCI protocol, which is described in more detail at https://dtp.cancer.gov/discovery_development/nci-60/default.htm.
Compounds with GIPRCNT values below 10 were considered active. Activity score was based on GIPRCNT using the following formula: […]
Score is 0 for GIPRCNT values of 100 or above, 50 for GIPRCNT values of 0, and 100 for GIPRCNT values of -100.

Compound	growth
O=C(CCl)N1c2ccccc2Sc2c1ccc1ccccc21	36.9% (inactive)
COc1cc(NCc2ccc3nc(N)nc(N)c3c2C)cc(OC)c1OC (tested in a mixture with another compound)	56.1% (inactive)
O=[N+]([O-])c1cc(-c2ccccc2)c(O)c([N+](=O)[O-])c1	52.2% (inactive)
NC(=S)N/N=C\c1nccc2c(C(F)(F)F)cccc12	7.77% (active)
O=C(CBr)c1ccc(OC(=O)c2ccccc2)cc1	105% (inactive)
CC(C)c1ccc(Nc2n[nH]c(=S)s2)cc1	96.2% (inactive)
Cc1ccccc1N=C(N)Nc1ccccc1C (tested in a mixture with another compound)	96.1% (inactive)
O=[n+]1c2ccccc2n([O-])c2cc(Cl)ccc21	74.7% (inactive)
CCCCCCCCCCCCCCCCCC1=NCCCN1CCO	99.9% (inactive)
CCCCCCCCCCCC(=O)OC(C)C(=O)NCCCC (stereo not given)	92.5% (inactive)
O=C(CCl)N(c1ccccc1)c1ccccc1	106% (inactive)
CC(C)N=C(N)/N=C(\N)Nc1ccc2ccc3ccccc3c2c1	-55.3% (active)
O=C1c2ccccc2C(=O)c2c(O)c(Cl)cc(O)c21	98.7% (inactive)
CC(=O)c1c(O)c(C)c(O)c2c1OC1=CC(=O)C(C(C)=O)C(=O)C12C (stereo not given)	55.8% (inactive)
CCCCCCCCCCCC[S+](C)CC(=O)[O-] (stereo not given)	-29.2% (active)
S=C(S)OCN1CCOCC1	100% (inactive)
CC1(C)OCC(COC(c2ccccc2)(c2ccccc2)c2ccccc2)O1 (stereo not given)	119% (inactive)
O=C(Cc1nc2cc(Cl)c(Cl)cc2nc1CC(=O)c1ccccc1)c1ccccc1	52% (inactive)
O=C(c1ccccc1)c1cc2ccccc2oc1=O	89.8% (inactive)
COC(=O)c1cc([N+](=O)[O-])cc([N+](=O)[O-])c1Cl	117% (inactive)

Compound	growth
O=[N+]([O-])c1ccc(N2CCN(Cc3ccccc3)CC2)c2c1no[n+]2[O-]	-25.5% (active)
NCCCN(CCCN)CCCNCc1c2ccccc2c(CNCCCN(CCCN)CCCN)c2ccccc12	103% (inactive)
O=C1CSC(=S)N1Cc1cccnc1	51.7% (inactive)
CCOC(=O)c1[nH]c(C#N)c(C(=O)OCC)c1C	109% (inactive)
CCC(C)C(N)C(=O)NC(CC(N)=O)C(=O)NC(CC(C)C)C(=O)NC(CCCCN)C(=O)NC(C)C(=O)NC(CC(C)C)C(=O)NC(C)C(=O)NC(C)C(=O)NC(CC(C)C)C(=O)NC(C)C(=O)NC(CCCCN)C(=O)NC(CCCCN)C(=O)NC(C(=O)NC(CC(C)C)C(N)=O)C(C)CC (stereo not given)	134% (inactive)
CCCCCCCCCCCC1=NCCCN1CCCC	94.6% (inactive)
CCCCCC/C=C1\CCC(CN2CCCC2)C1=O (stereo not given)	104% (inactive)
Cc1cc2nc(CC(=O)c3ccncc3)c(=O)[nH]c2cc1C	88.9% (inactive)
Clc1ccccc1C(c1ccccc1)(c1ccccc1)n1ccnc1	42.5% (inactive)
N#CC1c2ccccc2C=CN1C(=O)CCCl (stereo not given)	92.1% (inactive)
CCN1CCCC(Nc2cc(C)nc(/N=C(/N)Nc3ccc(Cl)c(Cl)c3)n2)C1 (stereo not given)	-59.5% (active)
COc1ccc2nc3cc(Cl)ccc3c(NCCCCCN3CCCCC3)c2c1	19% (inactive)
CCCCC(C=O)(C=C=C(C)C)CC (stereo not given)	103% (inactive)
CCCCCCN(CCCCCC)CCCNc1nccc2ccccc12	39.7% (inactive)
c1ccc(C2NCCNC2c2ccccc2)cc1 (stereo not given)	103% (inactive)
C[n+]1ccccc1C[n+]1ccccc1	108% (inactive)
COc1cc(-c2ccc(-[n+]3nc(-c4ccc([N+](=O)[O-])cc4)nn3-c3ccc([N+](=O)[O-])cc3)c(OC)c2)ccc1-[n+]1nc(-c2ccc([N+](=O)[O-])cc2)nn1-c1ccc([N+](=O)[O-])cc1	26.9% (inactive)
C[C@@]1(CO)[C@H](O)CC[C@@]2(C)[C@H]1CC[C@H]1C[C@@H]3C[C@@]12CC[C@@]3(O)COC(=O)CN	46.3% (inactive)
O=C(Cc1nc2cc(Cl)c(Cl)cc2nc1CC(=O)c1cccnc1)c1cccnc1	2.99% (active)
OC(CSc1ccccc1)CN1CCN(c2ccc(Cl)cc2)CC1 (stereo not given)	102% (inactive)
